Reference: PubChem BioAssay (NCATS)
“And” between values parts separate entries of the source, which are not always exact repeats. Identical values can stand only once. Inconclusive results are not listed. The source made the active and inactive calls. Unless noted, the call rests on the fitted dose curve; in most records, active means well fitted curve in the direction sought with a large enough effect; inconclusive means small, poorly fitted or top-dose-only effect, or another doubt; inactive means no such curve, though single readings can be large; an effect the other way counts as inactive or inconclusive.

Legend:
[1] = Validation of Assay for Modulators of Lamin A Splicing (AID 1459; active means well fitted curve in the direction sought with a large enough effect in the signal ratio; the % refers to the signal ratio;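 further: cells exposed to compound for two days before reading; 0% is about no effect; ratio rise marks activators and ratio drop marks inhibitors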)
How it was run: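 Dual-reporter HeLa S3 line (lamin A-EGFP minigene, DsRed2) treated with compounds 48 hrs, 0.5% DMSO final. Endpoint: EGFP/DsRed2 total intensity ratio from laser-scanning microplate cytometry.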

[2] = qHTS Assay for Lipid Storage Modulators (AID 1519; calls by dose curve; on activity change, negative = inhibition: on the % scale 0 is the no-effect control and ±100 the full control effect); conditions: Drosophila S3 cells, BODIPY lipid droplet/cell ratio, laser cytometry, cells loaded with oleic acid; for activity change, negative = inhibition: at 57.5 µM (top of the series)
How it was run: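 Cells seeded at 5,000 per well were treated with compounds over a concentration series and loaded with oleic acid (400 uM, as added). Lipid droplet fluorescence (488 nm excitation, 500-530 nm channel) was read by laser-scanning cytometry and normalized to 20 uM Triacsin C.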

[3] = biological target: DNA repair nuclease/redox regulator APEX1 (Homo sapiens) (UniProt P27695); assay: qHTS Validation Assay for Inhibitors of the Human Apurinic/apyrimidinic Endonuclease 1 (APE1) (AID 1705;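 further: TAMRA fluorescence gain over two minutes as APE1 cuts a quenched THF abasic duplex; on the % scale 0 is the no-effect control and ±100 the full control effect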)
Sequence of DNA repair nuclease/redox regulator APEX1 (Homo sapiens) (P27695 whole entry, looked up): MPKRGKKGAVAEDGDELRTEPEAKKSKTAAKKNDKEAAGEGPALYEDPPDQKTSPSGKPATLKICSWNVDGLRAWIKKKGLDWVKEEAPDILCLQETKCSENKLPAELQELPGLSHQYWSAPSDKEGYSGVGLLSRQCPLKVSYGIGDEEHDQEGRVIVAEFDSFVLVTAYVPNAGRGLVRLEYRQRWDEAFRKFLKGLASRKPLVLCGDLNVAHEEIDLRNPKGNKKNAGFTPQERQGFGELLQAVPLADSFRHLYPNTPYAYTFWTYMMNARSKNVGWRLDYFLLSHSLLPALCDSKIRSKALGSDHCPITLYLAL
How it was run: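 Substrate: 50 nM final fluorophore/quencher THF-abasic duplex. Enzyme preincubated with compounds 15 min, RT. Progress derived from fluorescence difference, third minus first kinetic read.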

[4] = Counterscreen for APE1 Inhibitors: Fluorescent Dye Displacement Validation Assay (AID 1707);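 further: plate controls were ThO with dsDNA and no compound for no effect and ThO without dsDNA for full effect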
How it was run: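 Thiazole Orange (250 nM) bound to 50 nM TAMRA-labelled dsDNA with tetrahydrofuran abasic site; displacement by DNA-binding compounds lowers fluorescence. Buffer 50 mM Tris-HCl pH 7.5, 50 mM NaCl, 2 mM MgCl2, 0.01% Tween-20; endpoint read at 480/540 nm.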

[5] = biological target: Endonuclease 4 (Escherichia coli (strain K12)) (UniProt P0A6C1); assay: Counterscreen for APE1 Inhibitors: qHTS Validation Assay for Inhibitors of Endonuclease IV (AID 1708); further: on the % scale 0 is the no-effect control and ±100 the full control effect
How it was run: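 qHTS concentration-response format; LOPAC1280 tested under APE1-screen conditions. 2 nM enzyme, 15 min compound preincubation at RT, then 50 nM TAMRA/BHQ-2 abasic substrate; kinetic fluorescence read, three reads at 60 s intervals.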

[6] = qHTS for differential inhibitors of proliferation of Plasmodium falciparum line 7G8 (AID 1815);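 further: parasite growth measured after three days of incubation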; further: potency means the concentration at half of the fitted maximal effect;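 on activity change, negative = inhibition: plate controls were vehicle wells for no effect and reference inhibitor wells for full effect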
[7] = qHTS for differential inhibitors of proliferation of Plasmodium falciparum line GB4 (AID 1816); conditions: Potency: Plasmodium falciparum GB4 proliferation inhibition;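 further: parasite growth measured after 72 h incubation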; further: potency means the concentration at half of the fitted maximal effect;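 on activity change, negative = inhibition: 0% = vehicle DMSO and -100% = reference inhibitor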
[8] = qHTS for differential inhibitors of proliferation of Plasmodium falciparum line 3D7 (AID 1876); further: potency means the concentration at half of the fitted maximal effect
[9] = qHTS for differential inhibitors of proliferation of Plasmodium falciparum line D10 (AID 1877);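 further: parasites grown with compound for 72 h before DNA staining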; further: potency means the concentration at half of the fitted maximal effect;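 on activity change, negative = inhibition: plate controls were vehicle wells for no effect and reference inhibitor wells for full effect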
[10] = qHTS for differential inhibitors of proliferation of Plasmodium falciparum line Dd2 (AID 1882); conditions: Potency: Plasmodium falciparum Dd2 proliferation inhibition; further: nearly all actives have a fitted effect of over 65% in size; further: potency means the concentration at half of the fitted maximal effect;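 on activity change, negative = inhibition: plate controls were DMSO vehicle for no effect and 0.29 µM artemisinin for full effect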
How it was run: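 Dd2-infected erythrocytes (0.3% parasitemia, 2.5% hematocrit final) incubated with compound 72 h at 37 C, 5% CO2; lysed with saponin/Triton buffer containing SYBR Green I, incubated overnight in the dark, then read by fluorescence (485/535 nm). Normalized to 0.29 uM artemisinin and DMSO.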

[11] = qHTS for differential inhibitors of proliferation of Plasmodium falciparum line W2 (AID 1883); conditions: Potency: Plasmodium falciparum W2 proliferation inhibition;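 further: parasites grown with compound for 72 h before lysis and staining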; further: potency means the concentration at half of the fitted maximal effect;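 on activity change, negative = inhibition: 0% = vehicle wells and -100% = control inhibitor wells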
[12] = qHTS for differential inhibitors of proliferation of Plasmodium falciparum line HB3 (AID 1886); conditions: Potency: Plasmodium falciparum HB3 proliferation inhibition;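 further: parasites grown with compound for 72 h before SYBR Green readout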; further: potency means the concentration at half of the fitted maximal effect;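 on activity change, negative = inhibition: plate controls were vehicle for no effect and reference inhibitor for full effect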
[13] = qHTS Assay for Modulators of Human Peripheral Myelin Protein 22 (PMP22) Expression/Activity (AID 1967; active means well fitted curve in the direction sought with a large enough effect in the signal ratio; the % refers to the signal ratio;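 further: 0% = untreated cells and 100% end not stated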)
How it was run: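 Engineered MSC80 cells, Pmp22-promoter green and EF-alpha red luciferase reporters; 24h compound treatment at 37 °C. Concentration-response fits on green, red and ratio signals, each overlap-corrected, with %Activity normalized to untreated wells.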

[14] = biological target: Ferritin light chain (Equus caballus) (UniProt P02791); assay: qHTS Validation Assay for Identification of Novel General Anesthetics (AID 2323); further: on the % scale 0 is the no-effect control and ±100 the full control effect
Sequence of Ferritin light chain (Equus caballus) (P02791 2-175 limits assumed): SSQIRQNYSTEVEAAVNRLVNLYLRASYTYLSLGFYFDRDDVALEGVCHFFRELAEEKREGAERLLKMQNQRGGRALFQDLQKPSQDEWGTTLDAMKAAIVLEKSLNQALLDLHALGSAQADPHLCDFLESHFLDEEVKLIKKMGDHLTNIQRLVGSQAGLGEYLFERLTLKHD
How it was run: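 Normalized fluorescence response, scaled between free 1-AMA and 1-AMA/apoferritin complex, fitted to a four-parameter Hill equation for concentration-effect values. Binding mix: 10 uM horse-spleen apoferritin, 50% saturated 1-AMA in PBS; read 380/535 nm after 10 min.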

[15] = biological target: ATP-dependent DNA helicase Q1 (Homo sapiens) (UniProt P46063); assay: qHTS Validation Assay for Inhibitors of RecQ-Like Dna Helicase 1 (RECQ1) (AID 2353);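 further: plate controls were DMSO vehicle for no effect and enzyme-free control for full effect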
Sequence of ATP-dependent DNA helicase Q1 (Homo sapiens) (P46063 whole entry, looked up): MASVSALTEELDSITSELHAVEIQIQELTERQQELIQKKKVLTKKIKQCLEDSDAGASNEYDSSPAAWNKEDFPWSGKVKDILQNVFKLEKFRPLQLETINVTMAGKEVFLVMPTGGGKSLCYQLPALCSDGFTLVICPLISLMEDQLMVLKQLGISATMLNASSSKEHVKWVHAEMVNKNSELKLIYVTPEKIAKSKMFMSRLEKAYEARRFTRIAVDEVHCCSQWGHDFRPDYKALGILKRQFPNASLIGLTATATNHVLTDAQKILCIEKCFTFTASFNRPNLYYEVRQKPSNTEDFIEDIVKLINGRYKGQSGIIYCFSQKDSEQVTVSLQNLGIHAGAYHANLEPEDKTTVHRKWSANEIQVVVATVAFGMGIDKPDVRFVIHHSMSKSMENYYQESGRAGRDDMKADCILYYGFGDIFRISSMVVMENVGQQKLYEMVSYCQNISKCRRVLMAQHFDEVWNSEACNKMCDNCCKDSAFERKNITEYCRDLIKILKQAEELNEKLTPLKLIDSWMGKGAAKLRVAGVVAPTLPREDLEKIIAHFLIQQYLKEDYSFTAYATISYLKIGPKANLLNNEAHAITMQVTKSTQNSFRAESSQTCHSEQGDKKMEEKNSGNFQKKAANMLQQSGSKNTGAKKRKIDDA
How it was run: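 50 nM RECQ1T1 preincubated 15 min with compound in Tris pH 8.0 buffer with MgCl2, DTT, Tween-20 and 2.5 ug/ml poly(dI-dC); started with 200 nM TAMRA/BHQ-2 forked duplex and 2 mM ATP. Unwinding read as fluorescence (525/598 nm), two reads 2 h apart.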

[16] = Cytometric Cell-Based qHTS for Inhibitors of the mTORC1 Signaling Pathway in MEF (Tsc2-/-, p53-/-) Cells (AID 2660);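 further: percent of cells above a phospho-rpS6 to PI ratio cutoff in each well; plate controls were DMSO for no effect and rapamycin for full effect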
How it was run: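 Tsc2-/-, p53-/- MEFs (empty vector) exposed to compound 24 h at 37 C, fixed, stained with Alexa-488 anti-phospho-rpS6 Ser235/236 and propidium iodide. Acumen laser scanning; phospho-S6/PI ratio thresholded against 7.5 nM rapamycin, reported as % positive cells.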

[17] = biological target: RecQ-like DNA helicase BLM (Homo sapiens) (UniProt P54132); assay: qHTS Validation Assay for Inhibitors of Bloom's syndrome helicase (BLM) (AID 2364);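 further: plate controls were DMSO vehicle for no effect and enzyme-free control for full effect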
Sequence of RecQ-like DNA helicase BLM (Homo sapiens) (P54132 whole entry, looked up): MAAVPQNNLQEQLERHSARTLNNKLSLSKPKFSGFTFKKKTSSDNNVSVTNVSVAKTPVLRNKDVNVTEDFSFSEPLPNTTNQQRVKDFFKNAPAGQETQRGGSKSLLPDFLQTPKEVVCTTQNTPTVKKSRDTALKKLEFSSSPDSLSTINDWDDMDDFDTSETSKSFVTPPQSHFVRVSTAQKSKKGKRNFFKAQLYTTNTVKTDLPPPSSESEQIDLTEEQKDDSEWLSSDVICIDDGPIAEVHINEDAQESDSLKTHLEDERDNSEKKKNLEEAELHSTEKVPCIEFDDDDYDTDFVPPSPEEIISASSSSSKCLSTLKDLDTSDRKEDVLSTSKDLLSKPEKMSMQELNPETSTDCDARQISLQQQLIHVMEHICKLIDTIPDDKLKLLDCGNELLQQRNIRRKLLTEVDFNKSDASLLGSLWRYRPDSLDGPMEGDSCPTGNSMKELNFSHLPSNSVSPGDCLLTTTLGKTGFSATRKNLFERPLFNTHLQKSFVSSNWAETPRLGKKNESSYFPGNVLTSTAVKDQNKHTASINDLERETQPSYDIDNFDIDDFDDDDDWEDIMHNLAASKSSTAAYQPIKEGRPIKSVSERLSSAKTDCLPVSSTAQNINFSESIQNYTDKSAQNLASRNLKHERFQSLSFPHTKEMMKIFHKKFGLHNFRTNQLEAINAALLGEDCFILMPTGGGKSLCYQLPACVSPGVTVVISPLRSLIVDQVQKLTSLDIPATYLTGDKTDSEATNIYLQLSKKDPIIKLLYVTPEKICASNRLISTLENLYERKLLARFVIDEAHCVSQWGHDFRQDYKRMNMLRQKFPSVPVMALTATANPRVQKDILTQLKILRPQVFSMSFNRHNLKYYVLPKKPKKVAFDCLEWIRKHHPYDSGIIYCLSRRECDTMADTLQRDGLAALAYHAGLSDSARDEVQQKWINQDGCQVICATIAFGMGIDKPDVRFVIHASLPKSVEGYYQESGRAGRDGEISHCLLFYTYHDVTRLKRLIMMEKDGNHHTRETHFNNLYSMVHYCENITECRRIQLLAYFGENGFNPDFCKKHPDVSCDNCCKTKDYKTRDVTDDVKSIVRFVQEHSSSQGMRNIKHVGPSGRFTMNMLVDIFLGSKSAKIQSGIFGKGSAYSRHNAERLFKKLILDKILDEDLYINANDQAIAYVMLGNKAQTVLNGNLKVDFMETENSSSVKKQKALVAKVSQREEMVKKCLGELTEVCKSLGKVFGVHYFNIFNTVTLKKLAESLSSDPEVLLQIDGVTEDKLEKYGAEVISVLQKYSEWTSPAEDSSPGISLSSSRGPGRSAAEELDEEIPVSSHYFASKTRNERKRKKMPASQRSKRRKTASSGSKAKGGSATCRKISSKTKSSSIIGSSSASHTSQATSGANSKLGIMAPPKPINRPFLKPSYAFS
How it was run: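 Forked 20-bp duplex substrate (200 nM, TAMRA/BHQ-2) plus 2 mM ATP added after 15 min compound preincubation with 50 nM enzyme, pH 8.0, poly(dI-dC) 2.5 ug/ml. Strand separation followed by fluorescence (525/598 nm) over 2 h, normalized to enzyme-free and DMSO controls.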

[18] = High Content Imaging Cell-Based qHTS for Inhibitors of the mTORC1 Signaling Pathway in MEF (Tsc2-/-, p53-/-) Cells (AID 2666);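 further: percent of cells scored positive for phospho-rpS6 Ser235/236 immunostaining by imaging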
How it was run: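 Cells were plated, dosed with compound after 24 hrs, and incubated another 24 hrs at 37 degree Celsius. Fixed cells were immunostained for phospho-rpS6 Ser235/236 and counterstained, and the normalized signal was scored as % active cells against rapamycin and DMSO controls.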

[19] = measured here: cell count channel max response
[20] = measured here: lipid channel max response

CC1(C)CCC=[N+]1[O-]
-25.6%: max response [2, 20]
inactive: outcome [1] | activity change, negative = inhibition [2] 0.483% | Potency [3] | Potency [4] | Potency [5] | Potency [6] | Potency [7] | Potency [8] | Potency [9] | Potency [10] | Potency [11] | Potency [12] | outcome [13] | Potency [14] | Potency [15] | outcome [16]
-28.1%: max response [2, 19]

OCC1O[C@H](O)C(Cl)C(O)C1O (some centres undefined)
-14.7%: max response [2, 20]
inactive: outcome [1] | activity change, negative = inhibition [2] 0.529% | Potency [3] | Potency [4] | Potency [5] | Potency [7] | Potency [8] | Potency [9] | Potency [10] | Potency [11] | Potency [12] | outcome [13] | Potency [14] | Potency [15] | outcome [16]
-14.2%: max response [2, 19]

NC(N)=NC(=O)c1nc(Cl)c(N2CCCCCC2)nc1N
active: Potency [6] 8.91 µM | Potency [7] 12.6 µM | Potency [8] 4.47 µM | Potency [9] 7.94 µM | Potency [11] 2.82 µM | Potency [12] 7.94 µM
5.25% and -33%: max response [2, 19]
6.67% and -33.1%: max response [2, 20]
inactive: outcome [1] | activity change, negative = inhibition [2] -1.28% and 0.178% | Potency [3] | Potency [4] | Potency [15] | Potency [17] | outcome [16]

OC[C@H]1O[C@@H](n2cnc3c(NC4CCCCC4)ncnc32)[C@H](O)[C@@H]1O
inactive: outcome [1] | activity change, negative = inhibition [2] 0.866% | Potency [3] | Potency [4] | Potency [5] | Potency [6] | Potency [7] | Potency [8] | Potency [9] | Potency [10] | Potency [12] | Potency [14] | Potency [15] | Potency [17] | outcome [16] | Potency [18]
-24.5%: max response [2, 20]
-23.3%: max response [2, 19]

COc1cc2nc(N3CCN(C(=O)OCc4ccccc4)C(C(=O)NC(C)(C)C)C3)nc(N)c2cc1OC (centres undefined)
active: Potency [6] 2.82 µM | Potency [7] 2.82 µM | Potency [8] 3.16 µM | Potency [9] 10 µM | Potency [10] 8.91 µM | Potency [11] 2.24 µM | Potency [12] 7.94 µM
38.8%: max response [2, 19]
inactive: outcome [1] | activity change, negative = inhibition [2] 1.16% | Potency [3] | Potency [4] | Potency [5] | Potency [14] | Potency [15] | Potency [17] | outcome [16] | Potency [18]
39.8%: max response [2, 20]

COc1cccc(OC)c1OCCNCC1COc2ccccc2O1 (centres undefined)
10.2% and -61.3%: max response [2, 19]
inactive: outcome [1] | activity change, negative = inhibition [2] 3.94% and -4.43% | Potency [3] | Potency [4] | Potency [5] | Potency [14] | Potency [15] | Potency [17] | outcome [16]
active: Potency [6] 7.94 µM | Potency [11] 3.98 µM
14.3% and -62.3%: max response [2, 20]

O=C(O)[C@@H]1C[C@@H](C(=O)O)N1
-25% and -8.29%: max response [2, 20]
-15.8% and -6.72%: max response [2, 19]
inactive: outcome [1] | activity change, negative = inhibition [2] -10.7% and 0.262% | Potency [3] | Potency [4] | Potency [5] | Potency [6] | Potency [7] | Potency [8] | Potency [9] | Potency [10] | Potency [12] | outcome [13] | Potency [14] | Potency [15] | outcome [16] | Potency [18]

NCCNC(=O)c1ncsc1-c1cccc(F)c1
inactive: outcome [1] | Potency [3] | Potency [4] | Potency [5] | Potency [8] | Potency [9] | Potency [12] | Potency [14] | Potency [15] | Potency [17] | outcome [16] | Potency [18]

O=C(O)c1cc(=O)c2ccccc2[nH]1
inactive: outcome [1] | activity change, negative = inhibition [2] 3.93% [middle of 4 runs] | Potency [3] | Potency [4] | Potency [5] | Potency [6] | Potency [7] | Potency [8] | Potency [9] | Potency [10] | Potency [11] | Potency [12] | outcome [13] | Potency [14] | Potency [15] | Potency [17] | outcome [16] | Potency [18]

c1cnc2c(c1)ccc1cccnc12
active: Potency [6] 1.58 µM | Potency [7] 2 µM | Potency [8] 2 µM | Potency [9] 2.51 µM | Potency [10] 2 µM | Potency [11] 1 µM | Potency [12] 2 µM
inactive: outcome [1] | Potency [3] | Potency [4] | Potency [14] | Potency [15] | Potency [17] | outcome [16] | Potency [18]

N#C/C(=C\c1ccc(O)c(O)c1)C(=O)NCCCc1ccccc1
active: Potency [6] 8.91 µM | Potency [7] 14.1 µM | Potency [9] 11.2 µM | Potency [11] 7.08 µM | Potency [12] 12.6 µM
inactive: outcome [1] | Potency [3] | Potency [5] | Potency [15] | outcome [16] | Potency [18]

CN(C)C(N)=NCCC[C@H](N)C(=O)O
inactive: outcome [1] | Potency [3] | Potency [4] | Potency [5] | Potency [6] | Potency [7] | Potency [8] | Potency [9] | Potency [10] | Potency [11] | Potency [12] | Potency [14] | Potency [15] | outcome [16]

CCCn1c(=O)c2[nH]c(-c3ccc(OCC(=O)NCCN)cc3)nc2n(CCC)c1=O
inactive: outcome [1] | Potency [3] | Potency [4] | Potency [5] | Potency [14] | Potency [15] | Potency [17] | outcome [16] | Potency [18]
active: Potency [7] 10 µM | Potency [11] 12.6 µM

NC(=O)C(=O)O
inactive: outcome [1] | Potency [3] | Potency [4] | Potency [5] | Potency [6] | Potency [7] | Potency [8] | Potency [9] | Potency [10] | Potency [11] | Potency [12] | outcome [13] | Potency [14] | Potency [15] | outcome [16] | Potency [18]

O=C(O)CC1CCCc2ccccc2C1O (centres undefined)
inactive: outcome [1] | Potency [3] | Potency [4] | Potency [6] | Potency [7] | Potency [8] | Potency [9] | Potency [10] | Potency [11] | Potency [12] | outcome [13] | Potency [14] | Potency [15] | outcome [16]

CCCCC/C=C\CC(O)/C=C/c1cccc(CC(O)CCCCO)n1 (centres undefined)
active: Potency [8] 14.1 µM
inactive: outcome [1] | Potency [3] | Potency [4] | Potency [5] | Potency [10] | Potency [14] | Potency [15] | Potency [17] | outcome [16]
